# Laboratory results published in ChEMBL document CHEMBL3433997, “St. Jude Leishmania screening dataset” (2016).
# Target: Hexose transporter 1 (Plasmodium falciparum) (UniProt O97467)
# Test: ST_JUDE_LEISH: Cytotoxicity at 2uM final concentration against transgenic Leishmania Mexicana promastigotes LmPfHT that are glucose transport deficient and complemented with the Plasmodium falciparum hexose transporter. Activity is measured by DNA content using SYBR green in vitro
# Type: functional
row,SMILES,inhibition
1,N#Cc1cccc(Nc2nccc(Nc3ccc(Oc4ccccc4)cc3)n2)c1,5.4%
2,CCn1c(-c2nonc2N)nc2c(-c3cccc(NC(=O)Nc4cccc(C(F)(F)F)c4)c3)ncc(OCCCN)c21,1.37%
3,CC(=NNC(=N)N)c1ccc2c(ccc3ccccc32)c1,1.59%
4,CCc1cc(-c2onc(C)c2-c2cc3ccccc3o2)c(O)cc1OC,-1.2%
5,O=C1CCCN1CCCNCc1cccc(-c2ccc(-c3nc4cc(C(F)(F)F)ccc4[nH]3)cc2)c1,13%
6,O=C(/C=C/c1ccc(Cl)c(Cl)c1)NCCCCCN1CCC(NC(=O)Nc2cc(Cl)nc(Cl)c2)CC1,-0.18%
7,N=C(N)NCCN(Cc1ccccc1)c1ccccc1,1.13%
8,COc1ccc2nccc([C@@H](O)CN3CCC(NC(=O)C(c4ccsc4)N4CCN(c5ccccc5OC)CC4)CC3)c2c1 (stereo not given in full),1.41%
9,CS(=O)(=O)N1CC2(CCN(CCC(NC(=O)/C=C/c3ccccc3)c3ccc(Cl)c(Cl)c3)CC2)c2ccccc21 (stereo not given),0.3%
10,CC[C@H](C)CNC(=O)c1cncc(-c2cccc(CNCCCc3ccccc3)c2)c1,3.06%
11,CC(=O)Oc1ccc(C(=O)Oc2ccccc2C#CC#N)cc1OC(C)=O,0.93%
12,COc1ccc2nccc([C@@H](O)CN3CCC(NCc4ccc5c(c4)N(C)C(=O)CO5)CC3)c2c1,0.25%
13,Cc1c(CC(=O)NCCC2CCN(CCCCCNC(=O)/C=C/c3ccc(Cl)c(Cl)c3)CC2)sc2ccc(Cl)cc12,5.42%
14,Cc1cccc2nc(-c3cccc(-c4cccc(NC(=O)c5csnn5)c4)c3)[nH]c12,1.69%
15,CN(C)C(=O)O[C@@H]1CN[C@H](C#Cc2cc3ncnc(Nc4ccc5c(cnn5Cc5cccc(F)c5)c4)c3s2)C1,9.66%
16,CCN(CC)CCCN(CCCN(CC)CC)c1cc(C)nc(Nc2ccc3cc(Br)ccc3c2)n1,4.9%
17,CC(C)(C)c1ccc(NC(=O)c2cccc(CN3CCCN(CC4CCCCC4)CC3)c2)cc1,1.77%
18,Cc1cccc2nc(-c3cccc(-c4cccc(NC(=O)c5ccncc5)c4)c3)[nH]c12,3.01%
19,COCCN1CCC(NCC(C)(C)c2nc(-c3ccc(Cl)c(O)c3)c(-c3ccncc3)[nH]2)CC1,8.59%
20,CN(CC(=O)Nc1ccc(F)c(F)c1F)c1ncnc2sc(-c3ccccc3)cc12,4.09%

row,SMILES,inhibition
1,Cc1cccc2nc(-c3ccc(-c4ccc(NC(=O)Nc5ccc(F)c(F)c5F)cc4)cc3)[nH]c12,8.02%
2,O=C(Nc1ccc(Cl)cc1F)N[C@H]1CCN(CCCCCNC(=O)C2CC2c2ccc(Cl)c(Cl)c2)C1 (stereo not given in full),8.26%
3,CC(C)NCc1cccc(-c2ccc(-c3nc4cc(C(F)(F)F)ccc4[nH]3)cc2)c1,6.19%
4,CCOC(=O)c1ccc(NCc2ccccn2)cc1,3.01%
5,COc1cc(F)c2ncc(C#N)c(CCN3CCC(NCc4ccc5c(c4)OCCO5)CC3)c2c1,95.1%
6,CC(C)(C)c1ccc(CN2CCC(CNC(=O)c3cc(-c4ccccc4Cl)cs3)C2)cc1 (stereo not given),0.05%
7,CC1CN(Cc2ccccc2)CCN1c1ccc(NC(=O)c2ccc(F)cc2)cc1 (stereo not given),-1.7%
8,Cc1[nH]c(CNCCCNc2cc(=O)c3ccccc3[nH]2)c(Br)c1Br,1.85%
9,O=C1c2ccccc2C(=O)N1CCOc1c(Br)cc(Br)cc1CNCCCNc1cc(=O)c2ccccc2[nH]1,1.96%
10,Oc1ccc2ccccc2c1C=NNc1nc(=Nc2ccccc2)nc(N2CCOCC2)[nH]1,3.72%
11,CCCCCN1CCC(NC(=O)c2ccc(C(=O)Nc3ccc(C(C)C)cc3)cc2)CC1,-0.06%
12,Fc1cccc(COc2ccc(Nc3ncnc4ccc(C#C[C@H]5CCCN5)cc34)cc2Cl)c1,1.5%
13,N#Cc1cccc(NC(=O)Nc2ccc(-c3csc(-c4nc5ccccc5[nH]4)c3)cc2)c1,9.33%
14,COC(=O)CCCCCOc1cc(Cc2cnc(N)nc2N)cc(OC)c1OC,-5.95%
15,CCCCOc1ccccc1C(=O)NCc1csc(-c2ccccc2)n1,1.14%
16,COc1c(C2CCN(CCCCNC(=O)c3cc(-c4ccc(Cl)cc4)oc3C)CC2)ccc2c1CCCC2,9.78%
17,Clc1ccc2c(NN=Cc3ccco3)ccnc2c1,3.49%
18,CCc1sc(CN(CCCNc2cc(=O)c3ccccc3[nH]2)Cc2sc(CC)c(Br)c2-c2ccsc2)c(-c2ccsc2)c1Br,4.16%
19,CC(C)N1CCC(N(Cc2ccc(-c3ccc(C(F)(F)F)cc3)cc2)C(=O)Cn2c(CCc3cccc(F)c3F)nc(=O)c3cccnc32)CC1,1.97%
20,O=C(NCCCN1CCN(c2cccc(Cl)c2)CC1)c1ccc(-c2nc3cc(Cl)c(Cl)cc3[nH]2)c(F)c1,1.4%
